This note sets out measurements from PubChem BioAssay.

Calls of active or inactive are those of the source.

One assay has as its target Albumin (Bos taurus) (UniProt P02769). In words: compounds binding labelled BSA control protein – biochemical, small-molecule microarray, Alexa647 label, 635/667 nm fluorescence, artefact control for SMM control protein annotation, profiling panel (AID 1118).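 Further: score merges 667 nm emission intensity and signal-to-noise per printed compound spot.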 As to conditions: BSA-A647 binding, fluorescence 635 nm, higher = more signal.
The nature of assay [1]: probe aXIP binding to arrayed compounds – biochemical, NeuroSMM set, 635/667 nm fluorescence, primary screen (AID 1119).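 Further: probe is the protein aXip251-270 applied at 1 µg/mL to compound-printed slides; binding of probe to printed compounds measured as 667 nm fluorescence plus signal to noise.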 As to conditions: small-molecule microarray, higher = more signal, called active from +8 up or from −8 down.
Assay [2] in a line: probe aNOTCH3 binding on compound microarray – biochemical, small-molecule microarray, 635/667 nm fluorescence, primary screen (AID 1120).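 Further: probe is a biotin-tagged antibody raised against NOTCH3 rather than NOTCH3 protein; score merges spot fluorescence near 667 nm with spot signal to noise.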 As to conditions: higher = more signal.
Assay [3] is described as follows: probe aNOTCH2 binding on compound microarray – biochemical, small-molecule microarray, 635/667 nm fluorescence, primary screen (AID 1121).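 Further: score merges feature fluorescence read at 667 nm with its signal to noise.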 As to conditions: higher = more signal.
The target of assay [4] is Carbonic anhydrase 2 (Homo sapiens) (UniProt P00918). In words: compounds binding carbonic anhydrase 2 – biochemical, small-molecule microarray, Alexa647-labelled CAII, profiling panel (AID 1122). As to conditions: CAII-A647 binding fluorescence, higher = more signal.
A short description of assay [5]: COS7 lysate on small-molecule microarray, probe aHis, 635 nm (AID 1123).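 Further: z-score combines 667nm fluorescence intensity with signal-to-noise per printed compound spot.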 The conditions noted are these: COS7 cell lysate, fluorescence, higher = more signal.
A short description of assay [6]: probe aLAP1 signal on lysate-treated microarray – cell lysate, small-molecule microarray, COS7 lysate, primary screen (AID 1124).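 Further: lysate comes from COS7 cells expressing LAP1 and is applied at 0.3 µg/mL; score merges spot fluorescence near 667 nm with signal-to-noise over triplicate slides.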 As to conditions: probe aLAP1, fluorescence, higher = more signal.
The test system of another assay is Sam68 (KHDRBS1). The experiment in a line: compounds binding KHDRBS1 protein – biochemical, small-molecule microarray, 635 nm fluorescence, primary screen (AID 1125).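 Further: score merges 667 nm channel intensity with signal to noise over triplicate slides.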 The conditions noted are these: higher = more signal.
Assay [7] has as its system Chordin-like protein 2 (CHRDL2). In words: compounds binding chordin-like 2 – biochemical, small-molecule microarray, 635 nm fluorescence, primary screen (AID 1126).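 Further: printed compound slides probed with Chrdl2 protein at 4 µg/mL for 1 h at 4 C; score merges 667 nm emission intensity with signal to noise over three replicate slides.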 As to conditions: fluorescence 635 nm, higher = more signal.
In assay [8] the target is Concanavalin-A (Canavalia ensiformis) (UniProt P02866). The experiment in a line: compounds binding concanavalin A lectin – biochemical, small-molecule microarray, Alexa647 label, 635 nm, artefact control for SMM control protein annotation, primary screen (AID 1127).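 Further: z combines 667 nm emission intensity with signal-to-noise across three replicate slides.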 The conditions noted are these: ConA-A647 binding fluorescence, higher = more signal.
Sequence of Concanavalin-A (Canavalia ensiformis) (P02866 whole entry, looked up): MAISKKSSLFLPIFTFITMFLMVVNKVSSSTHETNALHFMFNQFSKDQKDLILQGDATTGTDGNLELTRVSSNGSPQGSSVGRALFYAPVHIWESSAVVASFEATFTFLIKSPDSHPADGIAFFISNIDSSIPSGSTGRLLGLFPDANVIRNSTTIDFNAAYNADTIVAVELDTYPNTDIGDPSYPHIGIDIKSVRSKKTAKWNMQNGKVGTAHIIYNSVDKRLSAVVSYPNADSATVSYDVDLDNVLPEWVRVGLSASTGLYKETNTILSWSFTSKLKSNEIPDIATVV
Assay [9] can be described thus: compounds binding Alexa647 anti-His antibody – biochemical, small-molecule microarray, 635 nm fluorescence, artefact control for SMM control protein annotation, primary screen (AID 1128).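 Further: score merges feature fluorescence with signal-to-noise for each printed compound spot.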 The conditions noted are these: higher = more signal.
The subject of assay [10] is Human papillomavirus type 1a E7 protein (residues 1-88). In words: HPV1a E7 small-molecule binders, primary screen, biochemical, small-molecule microarray, residues 1-88, 635 nm (AID 1129). As to conditions: small-molecule microarray binding, fluorescence 635 nm; higher = more signal.
In assay [11] the target is Focal adhesion kinase 1 (Homo sapiens) (UniProt Q05397). In words: PTK2 protein binding on printed compound slides – biochemical, small-molecule microarray, 635/667 nm fluorescence, BSA, DTT, primary screen (AID 1130).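 Further: composite of spot emission at 667 nm and signal to noise over triplicate slides.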 As to conditions: 635 nm fluorescence, higher = more signal.
Sequence of Focal adhesion kinase 1 (Homo sapiens) (Q05397 whole entry, looked up): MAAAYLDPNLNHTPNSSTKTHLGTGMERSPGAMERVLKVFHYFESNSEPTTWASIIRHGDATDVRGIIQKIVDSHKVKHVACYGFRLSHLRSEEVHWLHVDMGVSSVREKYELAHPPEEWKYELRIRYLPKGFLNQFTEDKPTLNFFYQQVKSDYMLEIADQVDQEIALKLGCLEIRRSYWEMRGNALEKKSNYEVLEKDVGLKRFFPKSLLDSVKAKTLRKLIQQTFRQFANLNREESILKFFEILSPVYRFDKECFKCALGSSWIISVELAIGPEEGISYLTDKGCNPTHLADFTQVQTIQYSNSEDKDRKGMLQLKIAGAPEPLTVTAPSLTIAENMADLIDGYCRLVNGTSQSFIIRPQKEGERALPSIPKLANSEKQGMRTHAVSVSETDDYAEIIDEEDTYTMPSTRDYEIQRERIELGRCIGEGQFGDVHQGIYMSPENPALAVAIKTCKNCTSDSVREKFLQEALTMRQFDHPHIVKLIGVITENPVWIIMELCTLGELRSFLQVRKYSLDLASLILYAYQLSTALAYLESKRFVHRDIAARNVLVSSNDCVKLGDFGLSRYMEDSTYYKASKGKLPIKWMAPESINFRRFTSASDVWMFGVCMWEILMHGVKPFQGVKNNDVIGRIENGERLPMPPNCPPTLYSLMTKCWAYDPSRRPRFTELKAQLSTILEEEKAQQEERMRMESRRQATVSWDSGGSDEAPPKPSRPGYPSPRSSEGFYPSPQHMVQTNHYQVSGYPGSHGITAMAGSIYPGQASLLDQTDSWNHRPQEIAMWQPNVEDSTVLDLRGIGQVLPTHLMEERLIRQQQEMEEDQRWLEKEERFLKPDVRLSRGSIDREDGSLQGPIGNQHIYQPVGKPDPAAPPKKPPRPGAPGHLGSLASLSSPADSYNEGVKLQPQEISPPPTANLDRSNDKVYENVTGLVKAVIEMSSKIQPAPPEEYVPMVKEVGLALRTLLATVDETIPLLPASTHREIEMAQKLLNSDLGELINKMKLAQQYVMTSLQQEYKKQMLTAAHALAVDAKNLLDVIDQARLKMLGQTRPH
The subject of assay [12] is Fibrinogen (Alexa647-labelled). In words: Alexa647-fibrinogen binding to printed small molecules – biochemical, small-molecule microarray, 635/667 nm fluorescence, artefact control for SMM control-protein annotation, profiling panel (AID 1131).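 Further: z-score merges 667 nm fluorescence with per-spot signal-to-noise over triplicate slides.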 As to conditions: fibrinogen-A647 binding fluorescence, higher = more signal.
The target in assay [13] is Follistatin (Homo sapiens) (UniProt P19883). In words: FST protein binding to printed compounds – biochemical, small-molecule microarray, 635/667 nm fluorescence, primary screen (AID 1132). As to conditions: 635 nm fluorescence, higher = more signal.
Sequence of Follistatin (Homo sapiens) (P19883 whole entry, looked up): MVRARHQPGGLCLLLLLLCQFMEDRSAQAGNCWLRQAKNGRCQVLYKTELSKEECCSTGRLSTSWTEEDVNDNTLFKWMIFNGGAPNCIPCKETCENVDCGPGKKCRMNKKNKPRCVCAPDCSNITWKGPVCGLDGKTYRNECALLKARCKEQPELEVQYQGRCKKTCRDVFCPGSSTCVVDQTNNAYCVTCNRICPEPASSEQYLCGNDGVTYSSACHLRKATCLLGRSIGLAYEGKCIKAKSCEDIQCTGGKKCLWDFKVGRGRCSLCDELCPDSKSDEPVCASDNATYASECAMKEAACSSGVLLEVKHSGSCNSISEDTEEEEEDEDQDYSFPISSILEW
Assay [14] deals with Fibroblast growth factor 2 (Homo sapiens) (UniProt P09038). The experiment in a line: basic fibroblast growth factor binding to printed compounds – biochemical, small-molecule microarray, 635/667 nm fluorescence, primary screen (AID 1133). The conditions noted are these: FGF2, fluorescence 635/667, higher = more signal.
Sequence of Fibroblast growth factor 2 (Homo sapiens) (P09038 whole entry, looked up): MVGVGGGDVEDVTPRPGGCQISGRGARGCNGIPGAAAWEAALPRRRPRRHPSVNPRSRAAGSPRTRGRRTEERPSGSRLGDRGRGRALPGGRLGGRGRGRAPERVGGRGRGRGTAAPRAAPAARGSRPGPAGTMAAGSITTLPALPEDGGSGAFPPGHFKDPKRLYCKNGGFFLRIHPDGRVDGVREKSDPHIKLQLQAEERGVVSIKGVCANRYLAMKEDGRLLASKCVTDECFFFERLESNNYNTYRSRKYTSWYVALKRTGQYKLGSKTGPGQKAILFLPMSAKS
Assay [15] in a line: JC-1 mitochondrial potential readout, lung cancer cells – cell-based, A549, JC-1 fluorescence, basal, 24 h, 100 nL, profiling panel (AID 1138).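 Further: A549 lung adenocarcinoma cells under basal conditions with no added stimulus; test concentration not given here.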 The conditions noted are these: higher = more signal.
In another assay the test system is Lefty1. The experiment in a line: Lefty1 protein binding to printed compounds – biochemical, small-molecule microarray, 635/667 nm fluorescence, primary screen (AID 1139). As to conditions: fluorescence 635/667, higher = more signal.
In assay [16] the test system is wheat germ agglutinin (Triticum aestivum), Alexa647-labelled. In words: Alexa647-WGA lectin binding to printed small molecules – biochemical, small-molecule microarray, 635/667 nm fluorescence, artefact control for SMM control-protein annotation, profiling panel (AID 1140).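 Further: score merges 667 nm feature emission with signal to noise over triplicate slides.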 The conditions noted are these: WGA-A647 binding, 635 nm fluorescence, higher = more signal.
Assay [17] addresses Luciferin 4-monooxygenase (Photinus pyralis) (UniProt P08659). The experiment in a line: inhibition of purified Photinus pyralis luciferase – biochemical, luminescence, purified enzyme, 2006 set, primary screen (AID 1141).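 Further: cell-free assay with purified firefly luciferase at 100 ng per well in PBS; test concentration not given here.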 The conditions noted are these: purified firefly luciferase, SteadyGlo luminescence, 30 min; higher = more signal, called active from +8 up or from −8 down.

Sequence of Luciferin 4-monooxygenase (Photinus pyralis) (P08659 whole entry, looked up): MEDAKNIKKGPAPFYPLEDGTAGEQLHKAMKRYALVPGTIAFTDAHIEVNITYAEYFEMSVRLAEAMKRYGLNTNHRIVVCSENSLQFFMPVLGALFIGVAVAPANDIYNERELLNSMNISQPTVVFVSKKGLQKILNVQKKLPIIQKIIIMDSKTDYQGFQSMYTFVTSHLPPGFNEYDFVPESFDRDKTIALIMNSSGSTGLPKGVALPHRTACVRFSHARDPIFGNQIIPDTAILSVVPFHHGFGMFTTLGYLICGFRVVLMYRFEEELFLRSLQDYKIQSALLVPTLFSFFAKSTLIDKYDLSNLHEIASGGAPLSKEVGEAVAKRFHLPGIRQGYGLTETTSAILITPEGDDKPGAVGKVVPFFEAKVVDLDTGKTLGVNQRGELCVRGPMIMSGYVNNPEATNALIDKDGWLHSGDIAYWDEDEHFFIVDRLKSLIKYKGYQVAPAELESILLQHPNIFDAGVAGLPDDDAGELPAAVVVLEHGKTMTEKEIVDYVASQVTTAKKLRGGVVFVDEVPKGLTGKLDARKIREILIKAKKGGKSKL
Sequence of Albumin (Bos taurus) (P02769 whole entry, looked up): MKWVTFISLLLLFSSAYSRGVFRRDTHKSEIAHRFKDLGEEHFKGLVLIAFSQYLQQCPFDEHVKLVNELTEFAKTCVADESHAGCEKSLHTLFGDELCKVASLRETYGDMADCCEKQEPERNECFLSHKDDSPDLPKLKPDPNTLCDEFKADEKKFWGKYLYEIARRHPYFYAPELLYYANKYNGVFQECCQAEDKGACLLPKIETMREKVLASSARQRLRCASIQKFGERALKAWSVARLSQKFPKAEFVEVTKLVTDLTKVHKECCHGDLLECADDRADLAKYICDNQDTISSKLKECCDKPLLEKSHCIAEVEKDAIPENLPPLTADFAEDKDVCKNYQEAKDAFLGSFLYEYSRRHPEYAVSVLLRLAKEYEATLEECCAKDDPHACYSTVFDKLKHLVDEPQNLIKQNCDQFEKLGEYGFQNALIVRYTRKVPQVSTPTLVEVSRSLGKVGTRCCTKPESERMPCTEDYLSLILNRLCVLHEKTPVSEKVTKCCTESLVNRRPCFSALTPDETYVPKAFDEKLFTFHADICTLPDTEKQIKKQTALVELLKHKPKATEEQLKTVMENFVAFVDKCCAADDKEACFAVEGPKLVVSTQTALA

Take `O=C1O[C@@H](c2ccccc2)[C@@H](c2ccccc2)N2[C@@H](c3ccc(OCCO)cc3)[C@]3(C(=O)Nc4ccccc43)[C@@H](C(=O)N3CCN(c4ncccn4)CC3)[C@H]12`: the composite z-score with Albumin (Bos taurus) was 0.162; in [2] it was 0.0824; in assay [3], -0.091; in assay [4] it was 0.403; in assay [5], 1.84; in assay [6] it was 0.88. For the same compound, the composite z-score in the assay on Sam68 (KHDRBS1) stood at 1.3; in assay [7] it was 0.902; in [8] it was 1.15; in assay [9], 1.08; in [10] it was 1.18; in [11], 0.687. In addition, the composite z-score came out at 0.489 in assay [12]; 1.28 in assay [13]; 1.17 in assay [14]; 1.19 in the assay with Lefty1; 0.929 in [16]. In addition, the composite Z-score in assay [1] is 0.338 (inactive). Besides, the z-score in assay [15] was -0.473; in assay [17], -1.4 (inactive).
Take `COc1ccc(-c2nc3c(c4c2C[C@H](C)OC4)CN(CCC(C)C)CC3)cc1`: the composite z-score with Albumin (Bos taurus) is 0.556; in [2], -0.166; in assay [3], -0.0167; in [4] it was 0.441; in assay [5] it was 0.455; in [6], -0.177. Moreover, the composite z-score in the assay with Sam68 (KHDRBS1) worked out at 1.23; in [7], 0.348; in [8] it was 0.928; in assay [9] it was 0.998; in assay [10], 1.14; in assay [11], 0.233. Moreover, the composite z-score stood at 0.809 in assay [12]; 0.653 in assay [13]; 0.491 in assay [14]; 0.67 with Lefty1; 0.642 in assay [16]. For the same compound, in assay [1], the composite Z-score is 0.292 (inactive). Moreover, the z-score in assay [15] was 2.72; in [17], -0.793 (inactive).
For `CCOc1ccc(N2C(=O)/C(=C/C=C/c3ccccc3OC)S(=O)(=O)C2c2cccc([N+](=O)[O-])c2)cc1` (stereo not given), the composite z-score is 0.382 with Albumin (Bos taurus); 0.0762 in [2]; -0.0793 in assay [3]; -0.138 in assay [4]; 0.13 in assay [5]; 0.32 in [6]. Moreover, the composite z-score in the assay on Sam68 (KHDRBS1) is -0.319; in assay [7] it was 0.198; in [8], 0.133; in assay [9], -0.359; in assay [10], 0.339; in assay [11], 0.0604. Moreover, the composite z-score in assay [12] was 0.441; in [13], 0.475; in assay [14], 0.235; with Lefty1 it was 0.23; in assay [16], 0.432. In addition, the composite Z-score in assay [1] is -0.327 (inactive). Moreover, the z-score in assay [15] is 2.31; in assay [17], -0.889 (inactive).
With `C=CCNC(=O)[C@H]1[C@@H]2C(=O)O[C@@H](c3ccccc3)[C@@H](c3ccccc3)N2[C@@H](c2ccc(O)cc2)[C@]12C(=O)N(C(=O)OCCOC)c1ccc(C#CC3=CCCCC3)cc12`, the composite z-score in the assay with Albumin (Bos taurus) is 0.633; in [2], 1.27; in assay [3], 0.396; in [4], 0.296; in [5], 2.23; in assay [6], 1.78. Also, the composite z-score in the assay with Sam68 (KHDRBS1) amounted to 1.3; in assay [7], 0.966; in [8] it was 1.09; in assay [9], 0.692; in assay [10], 1.22; in [11] it was 0.723. Also, the composite z-score stood at 0.892 in assay [12]; 0.379 in assay [13]; 0.248 in assay [14]; 0.484 with Lefty1; 0.583 in assay [16]. The composite Z-score in assay [1] is 0.62 (inactive). For the same compound, the z-score in assay [15] was -0.76; in assay [17], -0.54 (inactive).
As to `CCN1C(=O)[C@H]2[C@H]3[C@H](O)C=CC(=O)[C@@H]3CC[C@H]2C1=O`, the composite z-score was -0.338 in the assay with Albumin (Bos taurus); 0.0519 in [2]; -0.117 in assay [3]; -0.132 in assay [4]; -0.177 in assay [5]; 0.402 in assay [6]. In addition, the composite z-score stood at 0.234 in the assay with Sam68 (KHDRBS1); 0.587 in [7]; 0.373 in assay [8]; 0.635 in [9]; 0.936 in assay [10]; 0.0565 in [11]. Besides, the composite z-score in assay [12] is 0.677; in assay [13], 0.307; in assay [14], 0.731; in the assay with Lefty1, 0.514; in assay [16] it was 0.295. Further, in assay [1], the composite Z-score was -0.56 (inactive). The z-score in assay [15] was -0.774; in assay [17], -0.605 (inactive).
